Structures are written as SMILES.

For orientation: Inhibition means the share of the control response that was lost under treatment. Read a low Inhibition as a weak effect.

The first assay relates to Plasmodium falciparum. The assay is described as follows: GSK_TCMDC: Inhibition of Plasmodium falciparum 3D7 in whole red blood cells, using parasite LDH activity as an index of growth. Test compounds present at 2uM. It counts as functional.
Compound `Cc1cccc(Cn2ccc3c(N)nc(N)nc32)c1` registered an Inhibition of 82%. For `COc1ccc2c(CNCCCCCCNCc3c(OC)ccc4cc(OC)ccc34)c(OC)ccc2c1.CS(=O)(=O)O`, the Inhibition is 100%. The compound `CCCc1cc(OC)c(CC2c3cc(O)c(Cl)cc3C(c3ccccc3)CN2C)cc1OC.Cl` (centres undefined) yielded an Inhibition of 100%. `CC(=NNc1nc2ccccc2s1)c1ccccn1.Cl` came in with an Inhibition of 88%. Still for that read-out and setting: the same measure for `Cc1ccccc1Cn1ccc2c3c(N)nc(N)nc3ccc21`: 100%. `CN(C)C(=S)N/N=C1/C(=O)Nc2ccccc21`: the Inhibition amounted to 95%.

In the case of `Cc1nc(NCc2ccccc2)cc(Nc2cc(NCc3ccccc3)nc(C)n2)n1`, the Inhibition came to 90%. In the case of `CCCCCCCCCC(=O)NCC1CC(Br)=NO1` (centres undefined), the Inhibition is 87%. Compound `CCOc1cc2ncnc(Nc3ccc(OCc4c(Cl)cccc4Cl)c(OC)c3)c2cc1OCC.Cl` gave an Inhibition of 89%. In the case of `CCCCCCCc1c(C)[nH]c2ccc(F)cc2c1=O`, the Inhibition was 98%. As for `CCS(=O)(=O)O.N=C(N)NC(=O)Nc1ccc(Cl)c([N+](=O)[O-])c1`, the Inhibition was found to be 97%.

`Nc1nc(N)c2c(Sc3ccccc3)cccc2n1` returned an Inhibition of 97%. `Cc1cc(O)c(-c2ccc(S(=O)(=O)c3ccc(Cl)cc3)cc2)c(C)n1` yielded an Inhibition of 92%.

Compound `CC(CO)(CO)NCc1cc2ccc3ccsc3c2c2ccccc12.CS(=O)(=O)O` displayed an Inhibition of 96%.

In the case of `CC1CCNc2ccc(Cc3cnc(N)nc3N)cc21.Cl` (centres undefined), the Inhibition amounted to 82%. On the same count and under the same terms, the same measure for `Cc1[nH]c(C)c(-c2ccc(Oc3cccc(C(F)(F)F)c3)cc2)c(=O)c1Br`: 99%; for `CCN(CC)c1ccc2nc(N)nc(N)c2c1.Cl`: 93%. Still for that read-out and setting: the same measure for `Cc1c(Cc2ccc(C(C)C)cc2)cnc2nc(N)nc(N)c12`: 97%; for `CCOC(=O)c1nc2ccc(SC3CCCCC3)cn2c1Br`: 86%; for `Cc1ccc(Cc2cccc3nc(N)nc(N)c23)cc1`: 92%. For `Cc1nc2ccc(S(=O)(=O)Nc3ccc(C(=O)N[C@@H](CCC(=O)O)C(=O)O)cc3)cc2c(=O)[nH]1`, the Inhibition was 94%. As for `Cc1cc(O)c(-c2ccc(OCc3ccc(Cl)cc3)cc2)c(C)n1`, the Inhibition was 93%. Compound `CCCCc1nc2nc(N)nc(N)c2cc1CCC` yielded an Inhibition of 97%. The compound `COc1cc(CCNC(=O)Cc2ccc3ccccc3c2)ccc1OCc1ccccc1` showed an Inhibition of 93%. `Cl.N=C(N)c1ccc(OCCCCCOc2ccc(C(=N)N)cc2)cc1` [PENTAMIDINE HYDROCHLORIDE]: the Inhibition is listed as 99%. `CCc1cc2c3c(N)nc(N)nc3ccc2n1C(C)(C)C`: the Inhibition came out at 99%. `Cc1nc(C)c(-c2ccc(Oc3cccc(OC(F)(F)F)c3)cc2)c(O)c1Br` showed an Inhibition of 100%. `CCCc1ccc(Cc2cnc3nc(N)nc(N)c3c2C)cc1` registered an Inhibition of 98%. The same measure, in the same setting: the figure for `Cc1nc(C)c(-c2ccc(Oc3cccc(OC(F)(F)F)c3)cc2)c(O)c1Cl` is 97%; for `CC(C)C(=O)Nc1c(F)cc(F)cc1CCc1ccc(O)cc1` it is 90%; for `CCCCOc1c(CCNCCCCNCCc2cc(OC)c3ccccc3c2OCCCC)cc(OC)c2ccccc12.CS(=O)(=O)O` it is 91%. The same measure, in the same setting: the figure for `Cc1nc(N)nc(N)c1-c1ccc(Br)c(Br)c1` is 94%; for `Cl.c1ccc2c(CNCCCN3CCN(CCCNCc4c5ccccc5cc5ccccc45)CC3)c3ccccc3cc2c1` it is 100%. On the same count and under the same terms, the figure for `Cl.Clc1ccc(CNCCCCCCCNCc2ccc(Cl)c(Cl)c2)cc1Cl` is 99%; for `Cc1nc(C)c(-c2ccc(S(=O)(=O)c3ccc(Cl)cc3)cc2)c(O)c1Br` it is 97%.

Turning to `CCCCCCCN(Cc1ccc(OC(C)(C)C(=O)OCC)cc1)C(=O)Cc1ccc(F)cc1F`, the Inhibition came out at 93%. `CCOc1cc(Cc2cnc(N)nc2N)cc(Br)c1OC`: the Inhibition came out at 83%.

With `Cc1cccc(-c2c(C)nc(N)nc2N)c1`, the Inhibition was 88%. On to `Cc1ccc(Cn2ccc3c4c(N)nc(N)nc4ccc32)cc1`, for which the Inhibition amounted to 99%.

The subject of a further assay is Plasmodium falciparum. The assay is described as follows: GSK_TCMDC: Inhibition of Plasmodium falciparum Dd2 in whole red blood cells, using parasite LDH activity as an index of growth. Test compounds present at 2uM. It counts as functional.
In turn, `COc1ccc2c(CNCCCCCCNCc3c(OC)ccc4cc(OC)ccc34)c(OC)ccc2c1.CS(=O)(=O)O` came in with an Inhibition of 79%. Still for that read-out and setting: the same measure for `CCCc1cc(OC)c(CC2c3cc(O)c(Cl)cc3C(c3ccccc3)CN2C)cc1OC.Cl` (centres undefined): 100%; for `CC(=NNc1nc2ccccc2s1)c1ccccn1.Cl`: 47%. Compound `CN(C)C(=S)N/N=C1/C(=O)Nc2ccccc21` yielded an Inhibition of 96%. Turning to `Cc1nc(NCc2ccccc2)cc(Nc2cc(NCc3ccccc3)nc(C)n2)n1`, the Inhibition worked out at 32%.

Turning to `CCCCCCCCCC(=O)NCC1CC(Br)=NO1` (centres undefined), the Inhibition was determined as 42%. Consider `CCOc1cc2ncnc(Nc3ccc(OCc4c(Cl)cccc4Cl)c(OC)c3)c2cc1OCC.Cl`, for which the Inhibition amounted to 12%. The compound `CCCCCCCc1c(C)[nH]c2ccc(F)cc2c1=O` had an Inhibition of 96%. Compound `CCS(=O)(=O)O.N=C(N)NC(=O)Nc1ccc(Cl)c([N+](=O)[O-])c1` gave an Inhibition of 9%. `Nc1nc(N)c2c(Sc3ccccc3)cccc2n1` registered an Inhibition of 0%. Consider `Cc1cc(O)c(-c2ccc(S(=O)(=O)c3ccc(Cl)cc3)cc2)c(C)n1`, for which the Inhibition came to 80%. As to `CC(CO)(CO)NCc1cc2ccc3ccsc3c2c2ccccc12.CS(=O)(=O)O`, the Inhibition turned out to be 98%. `CC1CCNc2ccc(Cc3cnc(N)nc3N)cc21.Cl` (centres undefined) yielded an Inhibition of 0%. In the case of `Cc1[nH]c(C)c(-c2ccc(Oc3cccc(C(F)(F)F)c3)cc2)c(=O)c1Br`, the Inhibition stood at 97%. Consider `CCN(CC)c1ccc2nc(N)nc(N)c2c1.Cl`, for which the Inhibition is given as 0%.

As to `Cc1c(Cc2ccc(C(C)C)cc2)cnc2nc(N)nc(N)c12`, the Inhibition is reported as 0%. `CCOC(=O)c1nc2ccc(SC3CCCCC3)cn2c1Br` returned an Inhibition of 3%. Take `Cc1ccc(Cc2cccc3nc(N)nc(N)c23)cc1`: the Inhibition is 0%. On the same count and under the same terms, the same measure for `Cc1nc2ccc(S(=O)(=O)Nc3ccc(C(=O)N[C@@H](CCC(=O)O)C(=O)O)cc3)cc2c(=O)[nH]1`: 2%; for `Cc1cc(O)c(-c2ccc(OCc3ccc(Cl)cc3)cc2)c(C)n1`: 76%. Same read-out and setting: the same measure for `CCCCc1nc2nc(N)nc(N)c2cc1CCC`: 0%; for `COc1cc(CCNC(=O)Cc2ccc3ccccc3c2)ccc1OCc1ccccc1`: 61%; for `Cl.N=C(N)c1ccc(OCCCCCOc2ccc(C(=N)N)cc2)cc1` [PENTAMIDINE HYDROCHLORIDE]: 98%. Consider `Cc1nc(C)c(-c2ccc(Oc3cccc(OC(F)(F)F)c3)cc2)c(O)c1Br`, for which the Inhibition is given as 96%. `CCCc1ccc(Cc2cnc3nc(N)nc(N)c3c2C)cc1` returned an Inhibition of 0%. Compound `Cc1nc(C)c(-c2ccc(Oc3cccc(OC(F)(F)F)c3)cc2)c(O)c1Cl` registered an Inhibition of 97%. Compound `CC(C)C(=O)Nc1c(F)cc(F)cc1CCc1ccc(O)cc1` registered an Inhibition of 91%. As for `CCCCOc1c(CCNCCCCNCCc2cc(OC)c3ccccc3c2OCCCC)cc(OC)c2ccccc12.CS(=O)(=O)O`, the Inhibition stood at 47%. Same read-out and setting: the same measure for `Cc1nc(N)nc(N)c1-c1ccc(Br)c(Br)c1`: 1%; for `Cl.c1ccc2c(CNCCCN3CCN(CCCNCc4c5ccccc5cc5ccccc45)CC3)c3ccccc3cc2c1`: 100%. Compound `Cl.Clc1ccc(CNCCCCCCCNCc2ccc(Cl)c(Cl)c2)cc1Cl` yielded an Inhibition of 49%. Still for that read-out and setting: the figure for `Cc1nc(C)c(-c2ccc(S(=O)(=O)c3ccc(Cl)cc3)cc2)c(O)c1Br` is 97%; for `CCCCCCCN(Cc1ccc(OC(C)(C)C(=O)OCC)cc1)C(=O)Cc1ccc(F)cc1F` it is 95%. Consider `CCOc1cc(Cc2cnc(N)nc2N)cc(Br)c1OC`, for which the Inhibition is 3%.

In turn, `Cc1cccc(-c2c(C)nc(N)nc2N)c1` yielded an Inhibition of 0%.

Values taken from ChEMBL document CHEMBL1157539, “Thousands of chemical starting points for antimalarial lead identification” (Nature, 2010).
